Screens from PubChem.
This is a sample that favours compounds with a hit; in the whole collection about 1.5% have one here.
GALK inh = blocks human galactokinase activity; P51570; Purified GALK, Kinase-Glo residual ATP luminescence; Potency, µM (highest dose often 57.5 µM), for the others: top-dose activity change, negative = inhibition, actives largely listed as inhibitors; hit rate 0.007% among 270,000; AID 1868; further: potency means the concentration at half of the fitted maximal effect
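Human GALK (5 nM) with 35 uM ATP and 100 uM galactose in 20 mM HEPES pH 8.0, 5 mM MgCl2, 60 mM NaCl, 1 mM DTT, 0.01% BSA. After 1 h at room temperature, leftover ATP was read by Kinase-Glo Plus luminescence.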
Eya2 inh = inhibitors of human Eya2 phosphatase activity; AID 488837; Potency, µM (doses to about 76.9 µM), for inactives: at the top dose activity, negative = inhibition, usual class: inhibitors; recombinant Eya2, OMFP fluorescence dephosphorylation (OMFP is methylfluorescein phosphate); hit rate 0.006% among 330,000; O00167; further: potency means the concentration at half of the fitted maximal effect
Target sequence (O00167 whole entry, looked up): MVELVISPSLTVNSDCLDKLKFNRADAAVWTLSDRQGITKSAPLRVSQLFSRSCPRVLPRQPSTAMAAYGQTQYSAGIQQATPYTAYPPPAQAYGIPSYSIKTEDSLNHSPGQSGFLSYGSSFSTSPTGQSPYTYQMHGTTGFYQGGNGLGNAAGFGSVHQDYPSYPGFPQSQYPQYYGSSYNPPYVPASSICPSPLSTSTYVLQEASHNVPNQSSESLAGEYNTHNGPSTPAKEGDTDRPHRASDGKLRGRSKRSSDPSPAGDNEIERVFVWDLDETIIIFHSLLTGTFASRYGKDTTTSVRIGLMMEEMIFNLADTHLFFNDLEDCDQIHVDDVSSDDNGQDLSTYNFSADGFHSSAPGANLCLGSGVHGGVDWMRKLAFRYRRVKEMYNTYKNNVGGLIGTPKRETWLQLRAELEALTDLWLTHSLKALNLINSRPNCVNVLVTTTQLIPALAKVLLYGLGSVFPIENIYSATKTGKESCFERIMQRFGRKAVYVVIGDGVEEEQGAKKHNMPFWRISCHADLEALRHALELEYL
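Eya2 protein (added as 0.2 uM solution) was preincubated with compound for 10 min at ambient temperature in 50 mM HEPES pH 7.5, 50 mM NaCl, 5 uM MgCl2, 0.05% BSA, 1 mM DTT. OMFP (added at 50 uM) then reacted 10 min; fluorescence read at 485/525 nm.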
Six1-Eya2 inh = Six1/Eya2 interaction inhibition; AlphaScreen GST-Six1/His-Eya2 binding, biochemical; stronger effect = lower value; Q15475+O00167; hit rate 0.56% among 360,000; activity change, % (test concentration not listed); AID 651725; in the data active means activity change below about -65%; inconclusive means mostly about -30% to -63%
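Six1/Eya2 binding was read as AlphaScreen signal after compounds were pinned into GST-Six1 plus His-tagged Eya2 (5X stock 250/500 nM) in pH 8.0 Tris/NaCl/TCEP buffer, beads added, then incubated 1 h, 37 C, dark.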
CtBP-E1A blk = blocks the CtBP interaction with E1A; activity change, % (no concentration beside the values); AlphaScreen GST-E1A/His-CtBP binding, 1536-well; stronger effect = lower value; hit rate 0.49% among 340,000; AID 651724; in the data active means activity change below about -65%; inconclusive means mostly about -30% to -63%
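Protein mix (5X: 125 nM each GST-E1A, His-CtBP) was incubated with pinned compound 2 h at 37 deg C in dark, in 50 mM Tris pH 8.0 buffer with 300 mM NaCl. Glutathione donor and nickel acceptor beads followed; AlphaScreen signal read after 1 h.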
TrxR1 substrate = rat thioredoxin reductase 1 substrate activity | O89049 | purified TrxR1 substrate turnover, NADPH consumption readout | Potency, µM (highest dose often 114 µM), for inactives: at the top dose activity change, negative = substrate turnover | hit rate 0.01% among 390,000; further: potency means the concentration at half of the fitted maximal effect; nearly all actives have a fitted effect of over 50% in size
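Rat TrxR1, dispensed at 90 nM, was prereduced with 400 uM NADPH (final) for 5 min at ~22 deg C, then incubated with compound 15 min before 400 uM selenite. A first-read NADPH fluorescence drop versus no-compound background flagged substrates.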
rTrxR1 inhibitor = rat TrxR1 inhibition; recombinant rTrxR1, NADPH fluorescence consumption, selenite substrate; Potency, µM (top dose mostly 114 µM), inactives show at the highest dose activity change, negative = inhibition, actives largely listed as inhibitors; hit rate 1% among 390,000; further: potency means the concentration at half of the fitted maximal effect; nearly all actives have a fitted effect of over 65% in size
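Rat TrxR1 (90 nM in the dispensed reagent) was pre-reduced with 400 uM NADPH for 5 min at room temperature, then incubated with compound for 15 min. After 400 uM selenite was added, NADPH fluorescence (Ex 340/Em 450 nm) was followed for 8 min.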
* = called active by the depositor; u = inconclusive; x = no result given; ! = a repeat was not active; [ ] = another dose, or the depositor's remark. Unless noted, the call rests on the fitted dose curve; in most records, active means well fitted curve in the direction sought with a large enough effect; inconclusive means small, poorly fitted or top-dose-only effect, or another doubt; inactive means no such curve, though single readings can be large; an effect the other way counts as inactive or inconclusive. On the % scale 0 is the no-effect control and ±100 the full control effect.

SMILES	GALK inh	Eya2 inh	Six1-Eya2 inh	CtBP-E1A blk	TrxR1 substrate	rTrxR1 inhibitor
O=[N+]([O-])c1ccc(O/N=[N+](\[O-])N2CCN(c3ncccn3)CC2)c([N+](=O)[O-])c1	x	x	x	x	10%[0.457 µM]	14µM*
CCOC(=O)c1c(NC(=S)Nc2ccccc2)sc2c1CC(C)(C)SC2	3%	-16%	-13	-5	1%[57.1 µM]	u
Cc1ccc(N2CCOCC2)c2c1C(=O)c1ccccc1C2=O	1%	-1%	-76*	u	-3%	7%
NC(N)=N/N=C/c1cc([N+](=O)[O-])ccc1O	3%	0%	-20	-29	-17%	-16%
O=C1C=C(N2CCOCC2)c2cccc3cccc1c23	x	x	0	u	x	x
Cc1ccc(N(CN2C(=O)C3CC=CCC3C2=O)C(=O)c2ccco2)cc1Cl (stereo not given)	3%	18%	-2	0	6%	14µM*
O=C(NC1CCCCC1)c1nn2c(C(F)(F)F)cc(-c3ccco3)nc2c1Br	0%	1%	2	-4	5%[57.1 µM]	-21%[57.1 µM]
O=C(CNC(=O)C1COc2ccccc2O1)N/N=C/c1ccc(O)cc1O (stereo not given)	0%	-1%	-88*	-88*	1%	3%
COc1cccc(C(=O)Nc2cccc(OCc3cc(=O)n4cccc(C)c4n3)c2)c1	x	x	x	x	3%[57.1 µM]	7%[57.1 µM]
O=C(O)c1cc(N2N=C(C(F)(F)F)/C(=C/C=C/c3ccco3)C2=O)ccc1Cl	-18%	-24%	-78*	-11	-4%	u
CC(S(=O)(=O)c1ccccc1)S(=O)(=O)c1ccccc1	x	x	3	1	x	x
COc1ccc(Nc2nc(Nc3ccc(OC)cc3OC)nc(N3CCOCC3)n2)c(OC)c1	x	x	x	x	3%	18%
O=C1C(=O)N(C2CCN(C(=O)c3ccc(F)cc3)CC2)CCN1Cc1ccc(F)cc1	x	x	x	x	8%[57.1 µM]	20%[57.1 µM]
O=C(Nc1nc(-c2ccccn2)cs1)c1ccc(F)c(S(=O)(=O)N2CCOCC2)c1	x	-8%	-93*	-93*	-4%	u
COc1cc2nc(N3CCCN(C)CC3)nc(NC3CCNCC3)c2cc1OC	x	x	x	x	294%	-17%
O=C1CCC(C(=O)N2CCSCC2)CN1Cc1ccc(Cl)cc1 (stereo not given)	7%	-6%	5	x	-8%	45µM*
O=C1CN(CC(=O)N2CCCCC2)c2ccccc2O1	0%	-1%	-13	-11	0%	25µM*
COc1ccc2c(c1O)-c1ccccc1CCN(C)C2	1%	-3%	10	1	-4%	-6%
N#C/C(=C/c1ccc(N2CCCCC2)cc1)c1cccc(F)c1	0%	6%	-4	10	-6%	-17%
CCN(CC)C(=O)N1CCN(/[N+]([O-])=N/Oc2ccc([N+](=O)[O-])cc2[N+](=O)[O-])CC1	x	x	x	x	-8%	22µM*
CN(Cc1ccccc1)C(=O)COC(=O)/C=C/c1ccco1	8%	10%	-6	-4	-9%	-78%
O=S(=O)(c1ccc(OC(F)(F)F)cc1)N1CCN(c2nc(-c3cccs3)nc3ccccc23)CC1	x	x	x	x	5%	2%
Cc1ccccc1/C=C/C(=O)c1ccc([N+](=O)[O-])o1	x	-14%	-1	5	-10%	3.5µM*
Cc1c2cnn(CC(=O)Nc3cccc(C(F)(F)F)c3)c(=O)c2c(C)n1Cc1ccccc1Cl	x	x	x	x	0%	11%
COC(=O)c1ccccc1NC1=C/C(=N\S(=O)(=O)c2cccs2)c2ccccc2C1=O	1%	-5%	-84*!	u	4%	8%
SMILES	GALK inh	Eya2 inh	Six1-Eya2 inh	CtBP-E1A blk	TrxR1 substrate	rTrxR1 inhibitor
COc1ccc(Cl)cc1NC(=S)NCCCN1CCCC1=O	-2%	5%	-17	x	2%	-29%
COc1cccc(CCc2nnc(CCC(=O)NCCc3cccc(C)n3)o2)c1	-2%	0%	5	-1	1%[57.1 µM]	8%[57.1 µM]
COc1ccc(N2CSC3=C(C#N)C(c4cc(OC)c(OC)cc4OC)CC(=O)N3C2)c(OC)c1 (stereo not given)	2%	12%	-11	-4	5%[57.1 µM]	u
COc1ccc(C(C)=O)cc1COc1ccccc1[N+](=O)[O-]	1%	-6%	2	6	-11%	35µM*
O=C(NNc1c2ccccc2nc2ccccc12)c1ccc(O)cc1O	-5%	-23%	-84*	-84*	2%	-11%
O=C(OCCF)N1CCN(/[N+]([O-])=N/Oc2ccc([N+](=O)[O-])cc2[N+](=O)[O-])CC1	x	x	x	x	5%	7.1µM*
O=C(/C=C/c1cccc([N+](=O)[O-])c1)c1ccco1	-1%	2%	8	0	-4%	18µM*
Oc1c(C(c2ccc(Cl)cc2)N2CCCC2)cc(Cl)c2cccnc12 (stereo not given)	8%	1%	u	x	1%[57.1 µM]	50µM*
O=C(CSCC(=O)OCn1nnc2ccccc2c1=O)Nc1ccc(Cl)cc1	-2%	7%	18	0	1%	18µM*
CC1Cc2ccccc2N1NC(=O)c1ccc(Cl)c(S(N)(=O)=O)c1 (stereo not given)	-2%	0%	-85*	-12	2%	21%
O=c1[nH]c2sc3c(c2c2nncn12)CCCC3	-3%	-1%	-79*	-83*	0%	7%
CCCCN(CCCC)c1nc2ccccc2nc1C(C#N)C(=O)NCCCOC (stereo not given)	4%	8%	-2	6	4%	40µM*
Nc1cccc2c1C(=O)N(C(=O)/C=C/c1cccc(Br)c1)C2=O	-13%	u	0	-25	8%	20µM*
COc1cccc(/C=N/Nc2ccnc(=O)[nH]2)c1O	3%	u	-76*	-92*	-10%	-9%
O=C(Oc1c(Cl)cc(Cl)c2cccnc12)c1cccc([N+](=O)[O-])c1	0%	-4%	-88*	-98*	-8%	18%[57.1 µM]
CCOC(=O)N1CCN(C(=O)CCC(=O)c2ccc(OCC)cc2)CC1	18%	-2%	11	5	2%	11%
O=C(CCN1CCC(c2ccccc2)C1)c1ccc2c(c1)OCCO2 (stereo not given)	0%	-4%	-1	-12	3%	0.28µM*
CC(=O)CCS(=O)(=O)c1ccc(Oc2ccc(S(=O)(=O)CCC(C)=O)cc2)cc1	0%	4%	2	0	-2%	50µM*
CCN1C(=O)C=CC1=O	x	5%	x	x	-3%[57.1 µM]	11µM*!
C#CCOCCOCCOCCNc1nc(N2CCN(C(=O)CCCCCCCCCCNC(=O)[C@H]([C@@H](C)CC)n3cc(CCCCCN)nn3)CC2)nc(N2CCN(C(=O)CCCCCCCCCCNC(=O)[C@@H]([C@H](C)CC)n3cc(CCCCCN)nn3)CC2)n1	x	28µM*	x	x	x	x
